Measurements from PubChem BioAssay (EPA / NIEHS).
The source made the active and inactive calls. Rule for the calls: active = hit-call score of the fitted dose curve at least 0.9, where 1 is the maximum; inactive = score below 0.9.

Test: ATG_NF_kB_CIS: Attagene CIS-FACTORIAL HepG2 Assay for human Nuclear Factor Kappa B (NF-kB) (AID 2282991)
Details: HepG2 Attagene cis-factorial NF-kB reporter mRNA; actives raise or lower the signal
Summary of the method: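 HepG2 cells transfected with cis-promoter-driven reporter units, so endogenous transcription factor activity is measured. Reporter mRNA quantified 24 h after dosing by RT-PCR and capillary electrophoresis, with bidirectional fitting against DMSO.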

Structure (SMILES) | outcome | AC50
C=C(C)CCO | inactive | 
CCC(C)OC(=O)c1ccc(O)cc1 (stereo not drawn) | inactive | 
CC(=O)[C@H]1[C@H](C#N)C[C@H]2[C@@H]3CC=C4C[C@@H](O)CC[C@]4(C)[C@H]3CC[C@@]21C | inactive | 
CCCOC(=O)CCCCC(=O)OCCC | inactive | 
CCCCCCCCCCCCCCCC(=O)OCC | inactive | 
O=C(O)CCCC[C@@H]1SC[C@@H]2NC(=O)N[C@@H]21 | inactive | 
CC(=O)OCC(=O)[C@@]12N=C(C)O[C@@H]1C[C@H]1[C@@H]3CCC4=CC(=O)C=C[C@]4(C)[C@H]3[C@@H](O)C[C@@]12C | inactive | 
Cc1ccc([N+](=O)[O-])cc1S(=O)(=O)O | inactive | 
CC1(C)O[C@@H]2C[C@H]3[C@@H]4C[C@H](F)C5=CC(=O)CC[C@]5(C)[C@H]4[C@@H](O)C[C@]3(C)[C@]2(C(=O)CO)O1 | inactive | 
O=C1CCCN1CCO | inactive | 
C=CC(C)(CCC=C(C)C)OC(=O)CC(C)C (stereo not drawn) | inactive | 
CCCCCCCOC(=O)CCC | inactive | 
O=c1cc(-c2ccccc2)oc2ccccc12 |  | 82.3 µM (active)
CC(=O)NS(=O)(=O)c1ccc(N)cc1 | inactive | 
C[C@]12CCC(=O)C=C1CC[C@@H]1[C@@H]2C(=O)C[C@@]2(C)[C@H]1CC[C@]2(O)C(=O)CO | inactive | 
O=c1[nH]nc(-c2ccc([N+](=O)[O-])o2)o1 | inactive | 
Nc1ccc(N=Nc2ccccc2)c(N)n1 | inactive | 
C=CC=CC=CCCCCC | inactive | 
O=C1c2ccccc2C(=O)C1c1nc2ccccc2c(Br)c1O |  | 28.4 µM (active)
CC(=O)OCCC1CCCCC1 | inactive | 
CCCCC/C=C\CCC=O | inactive | 
CC(C)(C)C1CCCCC1=O (stereo not drawn) | inactive | 
CC(=O)OC1C2(C)CCC(C2)C1(C)C (stereo not drawn) | inactive | 
COc1ccc(-c2coc3cc(O)ccc3c2=O)cc1 | inactive | 
C=C(C)c1cccc(C(C)(C)N=C=O)c1 | inactive | 

Test: ATG_NRF2_ARE_CIS: Attagene CIS-FACTORIAL HepG2 Assay for human Nuclear Factor Erythroid 2 Related Factor 2 (NFR2) response to Antioxidant Response Elements (ARE) (AID 2282992);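 for AC50: reporter mRNA level measured by RT-PCR and capillary electrophoresis fluorescence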
Details: HepG2 Attagene ARE/NRF2 reporter, transcription factor activity; actives raise or lower the signal
Summary of the method: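 Endogenous transcription factor activity in human liver HepG2 cells is tracked via a cis-element-driven reporter within a multiplexed set. mRNA induction is read by RT-PCR and capillary electrophoresis after 24 h, with DMSO as baseline.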

Structure (SMILES) | AC50 | outcome
CCC(C)OC(=O)c1ccc(O)cc1 (stereo not drawn) | 100 µM (active) | 
CC(=O)[C@H]1[C@H](C#N)C[C@H]2[C@@H]3CC=C4C[C@@H](O)CC[C@]4(C)[C@H]3CC[C@@]21C |  | inactive
CCCOC(=O)CCCCC(=O)OCCC |  | inactive
CNC(=S)NN |  | inactive
CCCCCCCCCCCCCCCC(=O)OCC |  | inactive
O=C(O)CCCC[C@@H]1SC[C@@H]2NC(=O)N[C@@H]21 |  | inactive
Cc1ccc([N+](=O)[O-])cc1S(=O)(=O)O |  | inactive
Nc1ccc2cc3ccccc3cc2c1 | 47 µM (active) | 
CN(C)CCCN(C)C |  | inactive
O=C(Nc1ccccc1)c1ccccc1O |  | inactive
CC1(C)O[C@@H]2C[C@H]3[C@@H]4C[C@H](F)C5=CC(=O)CC[C@]5(C)[C@H]4[C@@H](O)C[C@]3(C)[C@]2(C(=O)CO)O1 |  | inactive
O=C1CCCN1CCO |  | inactive
C=CC(C)(CCC=C(C)C)OC(=O)CC(C)C (stereo not drawn) | 100 µM (active) | 
CCCCCCCOC(=O)CCC |  | inactive
O=c1cc(-c2ccccc2)oc2ccccc12 | 4.03 µM (active) | 
O=C(c1ccccc1)c1ccc(O)c(O)c1O | 61.6 µM (active) | 
C=C(C)C(=O)OCCO |  | inactive

Structure (SMILES) | AC50 | outcome
C[C@]12CCC(=O)C=C1CC[C@@H]1[C@@H]2C(=O)C[C@@]2(C)[C@H]1CC[C@]2(O)C(=O)CO |  | inactive
COc1cc(NC(=O)CC(C)=O)c(OC)cc1Cl |  | inactive
O=c1[nH]nc(-c2ccc([N+](=O)[O-])o2)o1 | 61.3 µM (active) | 
Nc1ccc(N=Nc2ccccc2)c(N)n1 | 15.3 µM (active) | 
CC(C)(C)c1ccc(N)cc1 |  | inactive
C=CC=CC=CCCCCC | 20 µM (active) | 
O=C1c2ccccc2C(=O)C1c1nc2ccccc2c(Br)c1O | 1.83 µM (active) | 
c1ccc(-c2ccccn2)nc1 |  | inactive
CCCCC/C=C\CCC=O |  | inactive
CC(C)(C)C1CCCCC1=O (stereo not drawn) |  | inactive
CC1(C)O[C@@H]2C[C@H]3[C@@H]4C[C@H](F)C5=CC(=O)C=C[C@]5(C)[C@@]4(F)[C@@H](O)C[C@]3(C)[C@]2(C(=O)CO)O1 |  | inactive
CC1OC1C1CCC2(C)OC2C1 (stereo not drawn) | 100 µM (active) | 
CCOC(=O)Cc1cccc2ccccc12 |  | inactive
COc1ccc2nc(N)sc2c1 | 13.9 µM (active) | 
CC(=O)OC1C2(C)CCC(C2)C1(C)C (stereo not drawn) |  | inactive
COc1ccc(-c2coc3cc(O)ccc3c2=O)cc1 |  | inactive

Test: ATG_Oct_MLP_CIS: Attagene CIS-FACTORIAL HepG2 Assay for human Octamer-Binding Transcription Factor (Oct) (AID 2282993)
Details: HepG2 Attagene cis-factorial Oct reporter, mRNA; actives raise or lower the signal
Summary of the method: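 Readout is reporter transcript level from RT-PCR with fluorescent primer extension and capillary electrophoresis, fitted in both directions against DMSO. Transfected HepG2 reporter units report endogenous factor activity after 24 h dosing.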

Structure (SMILES) | outcome | AC50
CCC(C)OC(=O)c1ccc(O)cc1 (stereo not drawn) | inactive | 
CC(=O)[C@H]1[C@H](C#N)C[C@H]2[C@@H]3CC=C4C[C@@H](O)CC[C@]4(C)[C@H]3CC[C@@]21C | inactive | 
CNC(=S)NN | inactive | 
CCCCCCCCCCCCCCCC(=O)OCC | inactive | 
O=C(O)CCCC[C@@H]1SC[C@@H]2NC(=O)N[C@@H]21 | inactive | 
CC(=O)OCC(=O)[C@@]12N=C(C)O[C@@H]1C[C@H]1[C@@H]3CCC4=CC(=O)C=C[C@]4(C)[C@H]3[C@@H](O)C[C@@]12C | inactive | 
Cc1ccc([N+](=O)[O-])cc1S(=O)(=O)O | inactive | 
CC=CC(=O)N(CC)c1ccccc1C | inactive | 
Nc1ccc2cc3ccccc3cc2c1 | inactive | 
CN(C)CCCN(C)C | inactive | 
O=C(Nc1ccccc1)c1ccccc1O |  | 48.3 µM (active)
CCCCCC/C=C/C=O | inactive | 
CC1(C)O[C@@H]2C[C@H]3[C@@H]4C[C@H](F)C5=CC(=O)CC[C@]5(C)[C@H]4[C@@H](O)C[C@]3(C)[C@]2(C(=O)CO)O1 | inactive | 
O=C1CCCN1CCO | inactive | 
C=CC(C)(CCC=C(C)C)OC(=O)CC(C)C (stereo not drawn) | inactive | 
CCCCCCCOC(=O)CCC | inactive | 
O=C(c1ccccc1)c1ccc(O)c(O)c1O | inactive | 
CC(=O)NS(=O)(=O)c1ccc(N)cc1 | inactive | 

Structure (SMILES) | outcome | AC50
C=C(C)C(=O)OCCO | inactive | 
C[C@]12CCC(=O)C=C1CC[C@@H]1[C@@H]2C(=O)C[C@@]2(C)[C@H]1CC[C@]2(O)C(=O)CO | inactive | 
COc1cc(NC(=O)CC(C)=O)c(OC)cc1Cl | inactive | 
O=c1[nH]nc(-c2ccc([N+](=O)[O-])o2)o1 | inactive | 
Nc1ccc(N=Nc2ccccc2)c(N)n1 |  | 69.7 µM (active)
CC(C)(C)c1ccc(N)cc1 | inactive | 
C=CC=CC=CCCCCC | inactive | 
O=C1c2ccccc2C(=O)C1c1nc2ccccc2c(Br)c1O | inactive | 
c1ccc(-c2ccccn2)nc1 | inactive | 
CC(=O)OCCC1CCCCC1 | inactive | 
CC(C)(C)C1CCCCC1=O (stereo not drawn) | inactive | 
CC1(C)O[C@@H]2C[C@H]3[C@@H]4C[C@H](F)C5=CC(=O)C=C[C@]5(C)[C@@]4(F)[C@@H](O)C[C@]3(C)[C@]2(C(=O)CO)O1 | inactive | 
CC1OC1C1CCC2(C)OC2C1 (stereo not drawn) | inactive | 
CCOC(=O)Cc1cccc2ccccc12 | inactive | 
COc1ccc2nc(N)sc2c1 | inactive | 
COc1ccc(-c2coc3cc(O)ccc3c2=O)cc1 | inactive | 
C=C(C)c1cccc(C(C)(C)N=C=O)c1 | inactive | 
